Experimental data: PubChem BioAssay (NCATS)
Where “and” joins values, the source holds several entries; their conditions need not be identical. Identical values can stand only once. Records with an inconclusive call do not appear. Entries that show only a call come without a potency. Values without a mark were called inactive. Calls of active or inactive are those of the source. The call rests on the fitted dose curve; in most records, active means well fitted curve in the direction sought with a large enough effect; inconclusive means small, poorly fitted or top-dose-only effect, or another doubt; inactive means no such curve, though single readings can be large; an effect the other way counts as inactive or inconclusive. Peptide text beside a SMILES is read from it. * marks the point of attachment. βNA = c1ccc2cc(N*)ccc2c1; Cbz = O=C(OCc1ccccc1)*

Tests used:
[1] = target: Cellular tumor antigen p53 (Homo sapiens) (UniProt P04637); assay: Primary qHTS for small molecule compounds that upregulate eGFP-tagged delta133p53alpha (in N-terminal) cells. (AID 2060322); conditions: NCI-H358 eGFP-delta133p53alpha fluorescence, 24 h; activation: stronger effect = higher value; further: nearly all actives have a fitted effect of over 75% in size; further: potency means the concentration at half of the fitted maximal effect; on activation: series mostly up to about 56 µM
In short: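 NCI-H358 cells pre-induced 24 h with 10 ng/ml doxycycline to express N-terminal eGFP-delta133p53alpha, then dosed 24 h at 37C without doxycycline; fixed, Hoechst-stained, GFP intensity by laser scanning cytometry, normalized to DMSO (0%) and 57.5 uM 5-azacytidine (100%).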

[2] = target: Aldehyde dehydrogenase, mitochondrial (Homo sapiens) (UniProt P05091); assay: qHTS for Inhibitors of the Aldehyde Dehydrogenase Family (ALDH2) Primary screen (AID 2061308); further: nearly all actives have a fitted effect of over 55% in size
[3] = target: Retinaldehyde dehydrogenase 3 (Homo sapiens) (UniProt P47895); assay: qHTS for Inhibitors of the Aldehyde Dehydrogenase Family (ALDH1A3) Primary screen (AID 2061315)

Chain of Cellular tumor antigen p53 (Homo sapiens) (P04637 whole entry, looked up): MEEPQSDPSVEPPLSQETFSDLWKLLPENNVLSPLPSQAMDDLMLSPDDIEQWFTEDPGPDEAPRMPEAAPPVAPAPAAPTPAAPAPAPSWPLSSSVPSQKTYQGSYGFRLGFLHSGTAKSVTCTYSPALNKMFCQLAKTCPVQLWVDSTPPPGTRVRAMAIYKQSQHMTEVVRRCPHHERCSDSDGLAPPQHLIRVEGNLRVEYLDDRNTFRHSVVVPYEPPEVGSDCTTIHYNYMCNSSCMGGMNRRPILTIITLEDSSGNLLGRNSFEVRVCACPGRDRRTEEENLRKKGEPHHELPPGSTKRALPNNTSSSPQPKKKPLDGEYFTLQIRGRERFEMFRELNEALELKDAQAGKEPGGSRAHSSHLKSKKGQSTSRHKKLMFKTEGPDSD

Row | Structure (SMILES) | activation [1] | Potency [2] | Potency [3] | activity change, negative = inhibition [2] | activity change, negative = inhibition [3] | Potency [1]
1 | C/C=C(/C)C(=O)OC1C2OC2C2(CO2)C2C3OC(=O)C(C)C3CCC12C (stereo not given) | 18.3% | inactive | inactive | – | – | –
2 | Nc1nc(-n2cc(C(=O)O)c(=O)c3cc(F)c(N4CC(O)C4)c(Cl)c32)c(F)cc1F | 13% | inactive | inactive | – | – | –
3 | CC1C(=O)OCC2=CC[N+]3([O-])CCC(OC(=O)C(C)(O)C1(C)O)C23 (stereo not given) | 24.1% | inactive | inactive | – | – | –
4 | C[C@@H]1O[C@@H](O[C@H]2[C@@H]3C=CO[C@@H](O[C@@H]4O[C@H](CO)[C@@H](O)[C@H](O)[C@H]4O)[C@@H]3[C@@]3(CO)O[C@@H]23)[C@H](OC(=O)/C=C/c2ccccc2)[C@H](O)[C@H]1O | 4.46% | inactive | inactive | – | – | –
5 | CC1C(OC(=O)c2ccccc2)C(O)C2C(C(=O)O)=COC(OC3OC(CO)C(O)C(O)C3O)C12 (stereo not given) | -16% | inactive | inactive | – | – | –
6 | C[C@@H]1O[C@@H](O[C@@H]2[C@@H](O)[C@H](O[C@@H]3[C@@H](O)[C@@H](O)[C@H](O[C@H]4[C@H](OC(=O)[C@]56CCC(C)(C)C[C@H]5C5=CCC7[C@@]8(C)C[C@H](O)[C@H](O[C@@H]9O[C@@H](C)[C@H](O)[C@@H](O)[C@H]9O)[C@@](C)(CO)C8CC[C@@]7(C)[C@]5(C)C[C@H]6O)O[C@H](C)[C@H](O)[C@@H]4O)O[C@H]3C)OC[C@H]2O)[C@H](O)[C@H](O)[C@H]1O (stereo not given in full) | 19.6% | – | – | 0.778% [at 11.2 µM] | 5.2% [at 11.2 µM] | –
7 | CC1(C)C(=O)N2c3ccccc3C(O)(CC(C(=O)O)n3cnc4ccccc4c3=O)C2N1O (stereo not given) | 16% | inactive | inactive | – | – | –
8 | CCCCC1CCN(CCCC(=O)c2ccccc2C)CC1 | 17% | inactive | inactive | – | – | –
9 | C=CC[C@]12C[C@@H](OC)C(=O)C(OC)=C1O[C@@H](c1cc(OC)c3c(c1)OCO3)[C@@H]2C | -13.4% | inactive | inactive | – | – | –
10 | COc1ccc(/C=C/C(=O)O[C@@H]2[C@@H](OC(C)=O)[C@@H](OC(C)=O)[C@H](O[C@H]3[C@@H]4C=CO[C@@H](O[C@@H]5O[C@H](CO)[C@@H](O)[C@H](O)[C@H]5O)[C@@H]4[C@@]4(CO)O[C@@H]34)O[C@H]2C)cc1 | 5.34% | inactive | inactive | – | – | –
11 | Cc1ccc2c(Nc3ccc(Cl)cc3)nccc2c1Nc1ncccc1-c1ncnc2nc[nH]c12 | – | inactive | inactive | – | – | 9.53 µM (active)
12 | C=C1CC[C@@]2(OC1)O[C@H]1CC3[C@@H]4CC=C5C[C@H](O[C@H]6OC[C@@H](O)C(O)[C@@H]6O[C@@H]6O[C@@H](C)[C@H](O)[C@@H](O[C@@H]7O[C@H](CO)[C@@H](O)[C@H](O)[C@H]7O)[C@H]6O)C[C@@H](O)[C@]5(C)C4CC[C@]3(C)[C@H]1[C@@H]2C (stereo not given in full) | -6.25% | inactive | inactive | – | – | –
13 | Cc1ccc(C)c(NC(=O)CNS(=O)(=O)c2ccc3[nH]c(=O)oc3c2)c1 | 17% | inactive | inactive | – | – | –
14 | CC(=O)N[C@@H](CCCCN)C(=O)N(C)[C@@H](CC(C)C)C(=O)N[C@H](C(=O)N(C)[C@@H](Cc1ccccc1)C(=O)N[C@H](Cc1ccccc1)C(N)=O)C(C)C | 7.67% | – | – | 0.957% [at 5.59 µM] | 0.0688% [at 5.59 µM] | –
15 | C=C1C(=O)O[C@@H]2/C=C(\C)CC/C=C(\C)CC[C@@H]12 | – | inactive | inactive | – | – | 21.3 µM (active)
16 | C[C@H]1CCN2C[C@]34C[C@@]5(C(=O)Nc6c5ccc5c6OC=CC(C)(C)O5)C(C)(C)C3C[C@]12C(=O)N4C (stereo not given in full) | 5.34% | inactive | inactive | – | – | –
17 | C=C1CC2C(C)(CCC(=O)O)C(C(C)(C)O)CCC2(C)C2(C(=O)OC)C(=O)C(C)(O)C(=O)C12C (stereo not given) | -21.4% | inactive | inactive | – | – | –
18 | CC(C)(O)c1ccc2c(c1)C(O)C[C@H]1[C@](C)(C(=O)O)CCC[C@]21C (stereo not given in full) | 3.57% | inactive | inactive | – | – | –
19 | C/C(=C\CC[C@@H](C)[C@H]1CC(O)[C@@]2(C)C3CC[C@H]4C(C)(C)[C@@H](OC5OCC(O)C(O)C5OC5OC(CO)C(O)C(O)C5O)CC[C@@]45C[C@@]35CC(O)[C@]12C)C(=O)O (stereo not given in full) | -16.8% | inactive | inactive | – | – | –
20 | CC1CC(=O)[C@]2(O)C(C(=O)OCCc3ccc(O)cc3)=CO[C@@H](O[C@@H]3O[C@H](CO)[C@@H](O)[C@H](O)[C@H]3O)[C@H]12 (stereo not given in full) | -18.3% | inactive | inactive | – | – | –
21 | C=C(C(=O)O)[C@@H]1CC=C(CCC(C)=O)[C@@H](C)CC1 | 8.93% | inactive | inactive | – | – | –
22 | C[C@@]1(C(=O)O)CCC[C@@]2(C)C3=CC[C@H]4C[C@@]3(CC[C@H]12)CC4(O)CO (stereo not given in full) | -2.29% | inactive | inactive | – | – | –
23 | CC1(C)CC[C@]2(C(=O)O[C@@H]3O[C@H](CO)[C@@H](O)[C@H](O)[C@H]3O)CC[C@]3(C)C(=CCC4[C@@]5(C)C[C@@H](O)[C@H](O)C(C)(C)C5CC[C@]43C)C2[C@@H]1O (stereo not given in full) | -8.04% | inactive | inactive | – | – | –

Row | Structure (SMILES) | activation [1] | Potency [2] | Potency [3] | activity change, negative = inhibition [2] | activity change, negative = inhibition [3] | Potency [1]
24 | CO[C@@H]1CC(OC2CCC3(C)C(CCC45CCC(C6=CC(=O)OC6)C(C)(CCC43)C5=O)C2)O[C@H](C)[C@@H]1O[C@@H]1O[C@H](CO[C@@H]2O[C@H](CO)[C@@H](O)[C@H](O)[C@H]2O)[C@@H](O)[C@H](O)[C@H]1O (stereo not given in full) | 1.53% | inactive | inactive | – | – | –
25 | CC1(C)Oc2ncnc(N)c2N=C1c1ccc(C2CCC(CC(=O)O)CC2)cc1 (stereo not given) | -4.46% | inactive | inactive | – | – | –
26 | O=C1C=CC(O)(/C=C/C(=O)OC[C@H]2O[C@@H](Oc3ccc(O)cc3)[C@H](O)[C@@H](O)[C@@H]2O)C=C1 | 6.25% | inactive | inactive | – | – | –
27 | COc1c(CCC(=O)O)cccc1O[C@@H]1O[C@H](CO)[C@@H](O)[C@H](O)[C@H]1O | -4.58% | inactive | inactive | – | – | –
28 | CCC(C)/C=C(C)/C=C/C1=CC2=C(Cl)C(=O)C(C)(OC(C)=O)C(=O)C2=CN1C(CCC(=O)O)C(=O)O (stereo not given) | -13% | inactive | inactive | – | – | –
29 | CC1(C)CCCC2(C)C1CC(=O)C13CC(CCC12)C(O)(CO)C3 (stereo not given) | -7.63% | inactive | inactive | – | – | –
30 | C[C@H]1[C@@H](O)[C@H](O)C2[C@]3(C)C([C@@H](O)[C@H]4OC(=O)[C@@H]1[C@@]24C)[C@](C)(O)C=C[C@H]3O[C@@H]1O[C@H](CO)[C@@H](O)[C@H](O)[C@H]1O (stereo not given in full) | 0.893% | inactive | inactive | – | – | –
31 | COc1cc(/C=C/C(=O)O[C@H]2C[C@@H]3C(C(=O)O)=CO[C@@H](O[C@@H]4O[C@H](CO)[C@@H](O)[C@H](O)[C@H]4O)[C@@H]3[C@H]2C)ccc1O | -2.29% | inactive | inactive | – | – | –
32 | C/C1=C\[C@@H](C)C[C@@H](C)[C@@H](Cc2cnco2)OC(=O)/C(C)=C/[C@@H](C)C[C@@H](C)[C@@H](Cc2cnco2)OC1=O | 0% | inactive | inactive | – | – | –
33 | Cc1ncc([N+](=O)[O-])n1CC(O)CN1CCOCC1 (stereo not given) | -11% | inactive | inactive | – | – | –
34 | Cc1cc(CS(=O)(=O)c2ccccc2)cc(OCc2ccc(CN3CCCC3CO)cc2)c1 (stereo not given) | 8.93% | inactive | inactive | – | – | –
35 | Cc1ccc([C@@H]2CC=C(C(=O)O)[C@H](c3ccc(C(C)(C)C)cc3)N2S(=O)(=O)c2ccc(C)cc2)cc1 | -26.3% | inactive | inactive | – | – | –
36 | C/C1=C\CCC(C)CCO[C@@H]2O[C@H](CO[C@@H]3OC[C@H](O)[C@H](O)[C@H]3OC1=O)[C@@H](O)[C@H](O)[C@H]2O (stereo not given in full) | -24.1% | inactive | inactive | – | – | –
37 | CC1CCCC(O)CC(=O)c2c(O)cc(O)cc2CC(=O)O1 (stereo not given) | 4.58% | inactive | inactive | – | – | –
38 | C=C1CC[C@@]2(OC1)O[C@H]1CC3[C@@H]4CC=C5C[C@@H](O)C[C@@H](O[C@@H]6OC[C@H](O)[C@H](O)[C@H]6O[C@@H]6O[C@@H](C)[C@H](O)[C@@H](O)[C@H]6O)[C@]5(C)C4CC[C@]3(C)[C@H]1[C@@H]2C (stereo not given in full) | -26% | inactive | inactive | – | – | –
39 | CC(C)CC(NC(=O)OCc1ccccc1)C(=O)NC(CC(C)C)C(=O)NC(CCC(=O)O)C(=O)Nc1ccc2ccccc2c1 (stereo not drawn) (Cbz-Leu-Leu-Glu-βNA; configuration not given here) | -5.67% | inactive | inactive | – | – | –
40 | Nc1ccc(S(=O)(=O)Nc2nccs2)cc1 | 18.4% and 0.333% | inactive | inactive | – | – | –
41 | O=C(O)c1cc(O[C@@H]2O[C@H](CO)[C@@H](O)[C@H](O)[C@H]2O)ccc1O | -3.05% | inactive | inactive | – | – | –
42 | CC(=O)C1=CCC2C3CC=C4CC(O)CC(O)C4(C)C3C(O)CC12C (stereo not given) | 6.11% | inactive | inactive | – | – | –
43 | C=C1CC/C=C(/CO)C(=O)C[C@@H]2[C@@H]1CC2(C)C | 7.14% | inactive | inactive | – | – | –
44 | O=C(O)Cc1cccc(-c2cc(CCCCCCc3ccc(O[C@H]4O[C@H](CO)[C@@H](O)[C@H](O)[C@@H]4O)c(-c4cccc(CC(=O)O)c4)c3)ccc2O[C@H]2O[C@H](CO)[C@@H](O)[C@H](O)[C@@H]2O)c1 | 4.33% | – | – | -4.79% [at 0.464 µM] | -13.7% [at 0.464 µM] | –
45 | C=C1CCC2C(C)(C)CCC[C@]2(C)[C@H]1CC/C(C)=C/C(=O)O (stereo not given in full) | -3.82% | inactive | inactive | – | – | –
